# Experimental data: PubChem BioAssay (NCATS)
# Records with an inconclusive call do not appear. A call without a number means that no potency is given here. Calls of active or inactive are those of the source. The call rests on the fitted dose curve; in most records, active means well fitted curve in the direction sought with a large enough effect; inconclusive means small, poorly fitted or top-dose-only effect, or another doubt; inactive means no such curve, though single readings can be large; an effect the other way counts as inactive or inconclusive.
# How the values were obtained:
# [1] = target: N-terminal Xaa-Pro-Lys N-methyltransferase 1 (Homo sapiens) (UniProt Q9BV86); experiment: qHTS Assay for Inhibitors of N-terminal methyltransferase 1 (NTMT1): LOPAC validation of the NTMT1 SAHH-coupled ThioGlo3 Assay (AID 1347143); conditions: recombinant NTMT1, SAHH-coupled ThioGlo3 fluorescence; series mostly up to 114 µM; further: nearly all actives have a fitted effect of over 70% in size; further: potency means the concentration at half of the fitted maximal effect
# N-terminal Xaa-Pro-Lys N-methyltransferase 1 (Homo sapiens), sequence (Q9BV86 whole entry, looked up): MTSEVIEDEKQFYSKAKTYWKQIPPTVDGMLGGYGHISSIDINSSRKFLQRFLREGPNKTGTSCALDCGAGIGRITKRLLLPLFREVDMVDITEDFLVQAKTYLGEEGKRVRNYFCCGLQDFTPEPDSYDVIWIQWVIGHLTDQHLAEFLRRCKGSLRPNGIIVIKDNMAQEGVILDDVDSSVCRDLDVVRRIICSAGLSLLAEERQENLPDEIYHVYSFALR
# In short: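 Fluorescence read-out (excitation 340nm, emission 450nm) of SAH-derived thiol, measured via SAHH coupling and ThioGlo3, taken immediately and after a 30 min room-temperature reaction, then normalized to the background read. Enzyme: NTMT1 at 125nM; cofactor SAM 100uM in the added reagent.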
# [2] = tested on: Zika virus NS2B-NS3 protease (unlinked); experiment: Optimization of GU AMC qHTS for Zika virus inhibitors: Unlinked NS2B-NS3 protease assay (AID 1347151); conditions: recombinant ZIKV NS2B-NS3 protease, fluorogenic AMC substrate; series mostly up to 52.5 µM; further: nearly all actives have a fitted effect of over 80% in size; further: potency means the concentration at half of the fitted maximal effect
# In short: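 Percent inhibition is derived from the 15-min change in AMC fluorescence, normalized against no-inhibitor and no-enzyme controls, then fitted to a 4-parameter Hill curve. Aprotinin was the intraplate control.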
# [3] = tested on: Zika virus NS2B-NS3 protease; experiment: Primary screen GU AMC qHTS for Zika virus inhibitors (AID 1347154); conditions: Zika NS2B-NS3 unlinked protease, AMC fluorogenic substrate; series mostly up to 54.1 µM; further: nearly all actives have a fitted effect of over 70% in size
# In short: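 Unlinked Zika NS2B hydrophilic domain/NS3 protease domain noncovalent complex (25 nM final) in 10 mM Tris-HCl pH 8.0, 0.01% Tween 20, with AMC peptide substrate. Fluorescence (ex 340, em 450 nm) change over 15 min, room temperature; percent inhibition fitted to 4-parameter Hill equation.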
# [4] = tested on: Zika virus NS2B-NS3 protease (linked construct); experiment: Confirmatory screen NINDS AMC qHTS for Zika virus inhibitors (AID 1347152); conditions: Purified linked NS2B-NS3, AMC substrate fluorescence; series mostly up to 56.6 µM;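 further: AMC fluorescence gain from cleaved Bz-Nle-KRR-AMC substrate over 15 min; top concentration of the series differs between compounds; nearly all actives have a fitted effect of over 70% in size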
# In short: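 In this dose-response qHTS, AMC release from 10 microM Bz-Nle-KRR-AMC by 1 nM linked protease is measured over 15 minutes (about 20% conversion) at pH 8.0. Percent inhibition is fitted to a 4-parameter Hill curve.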
# [5] = tested on: Zika virus NS2B-NS3 protease (unlinked complex); experiment: Confirmatory screen GU AMC qHTS for Zika virus inhibitors (AID 1347153); conditions: Recombinant NS2B-NS3 protease, AMC substrate fluorescence; series mostly up to 57.1 µM; further: nearly all actives have a fitted effect of over 70% in size
# In short: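 Unlinked enzyme 25 nM, Tris pH 8.0/0.01% Tween 20; cpd 15 min RT, dark; + AMC substrate 10 µM (Km 18.3 µM); 340/450 nm read at t0 and 15 min; % inhibition → 4-param fit.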
smiles,measurement,setting,value
COCCOc1cc2ncnc(Cl)c2cc1OCCOC,Potency,[1],inactive
same,Potency,[2],inactive
OC[C@H]1O[C@@H](n2cnc3c(NC4CCCCC4)ncnc32)[C@H](O)[C@@H]1O,Potency,[1],inactive
same,Potency,[2],inactive
same,Potency,[3],inactive
CC(C)NC[C@@H](O)c1ccc(O)c(O)c1,Potency,[1],50.1 µM (active)
same,Potency,[2],inactive
O=C(/C=C/c1ccc(O)c(O)c1)OCCc1ccccc1,Potency,[1],35.5 µM (active)
same,Potency,[2],6.7 µM (active)
CCOC(=O)N1CCN(/[N+]([O-])=N/Oc2ccc([N+](=O)[O-])cc2[N+](=O)[O-])CC1,Potency,[1],28.2 µM (active)
same,Potency,[2],inactive
Cc1ccc(S(=O)(=O)/C=C/C#N)cc1,Potency,[1],5.62 µM (active)
same,Potency,[2],inactive
same,Potency,[3],inactive
Cn1cc(C2=C(c3ccc(Cl)cc3Cl)C(=O)NC2=O)c2ccccc21,Potency,[1],inactive
same,Potency,[2],inactive
same,Potency,[3],inactive
COc1cccc(C(=O)NCCN2CCN(c3ccc(Cl)cc3)CC2)c1,Potency,[1],inactive
same,Potency,[2],inactive
S=c1[nH]c(-c2ccccc2)cn1-c1ccccc1,Potency,[1],6.31 µM (active)
same,Potency,[2],26.7 µM (active)
same,Potency,[4],inactive
same,outcome,[5],inactive
C=CC(N)CCC(=O)O (stereo not drawn),Potency,[1],inactive
same,Potency,[2],inactive
Cn1c(=O)c(-c2c(Cl)cccc2Cl)cc2cnc(Nc3ccc(N4CCOCC4)cc3)nc21,Potency,[1],56.2 µM (active)
same,Potency,[2],inactive
COc1ccc2c(c1)CCC1C2CC[C@@]2(C)C1CC[C@@H]2NCCCCCCN1C(=O)CCC1=O (stereo partly drawn),Potency,[1],inactive
same,Potency,[2],inactive
CN1C2CC(OC(=O)[C@H](CO)c3ccccc3)CC1C1OC12 (stereo partly drawn),Potency,[1],inactive
same,Potency,[2],inactive
Nc1nc2c(ncn2[C@@H]2O[C@H](CO)[C@@H](O)[C@@H]2O)c(=O)[nH]1,Potency,[1],inactive
same,Potency,[2],inactive
